Results as given in PubChem BioAssay (NCATS).
Inconclusive results are not listed. Calls of active or inactive are those of the source. The call rests on the fitted dose curve; in most records, active means well fitted curve in the direction sought with a large enough effect; inconclusive means small, poorly fitted or top-dose-only effect, or another doubt; inactive means no such curve, though single readings can be large; an effect the other way counts as inactive or inconclusive.

Tests used:
[1] = Cell Viability - LYMP2-001 (AID 921); further: series mostly up to about 92 µM; nearly all actives have a fitted effect of over 70% in size
Outline: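 Human lymphoblastoid cells (Coriell), 2500 per well, were preincubated 5 hr at 37 C, then exposed to compounds in complete medium for 24 hr at 37 C. Cellular ATP was read by CellTiter-Glo luminescence; AC50 from Hill fits of concentration-response data.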

[2] = MultiTox-Fluor Cytotoxicity Assay - LYMP1-001 - Dead Cells (AID 946)
Outline: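 LYMP1-001 lymphoblastoid cells (2500/well) treated 16 h at 37 C. Dead-cell protease cleavage of bis-AAF-R110 read at Ex/Em 485/520. Normalized to DMSO and 15 uM tetraoctylammonium bromide; AC50 from Hill fits.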

[3] = MultiTox-Fluor Cytotoxicity Assay - LYMP1-001 - Live Cells (AID 947)
[4] = Cell Viability - LYMP1-002 - Assay at 16 hr (AID 948)
Outline: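 Human lymphoblastoid cells (LYMP1-002), 2500/well, were preincubated 5 hr at 37 C, then exposed to compounds for 16 hr at 37 C in complete medium. Cellular ATP was read by CellTiter-Glo luminescence after 30 min at room temperature; AC50 from Hill fits.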

[5] = MultiTox-Fluor Cytotoxicity Assay - LYMP1-002 - Live Cells (AID 955)
Outline: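 Cells were seeded at 2500 per well and incubated 5 hr. Compounds were then added for 16 hr at 37 C, followed by MultiTox-Fluor reagent for 60 min at room temperature and fluorescence reading of viable-cell protease signal.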

[6] = MultiTox-Fluor Cytotoxicity Assay - LYMP1-003 - Dead Cells (AID 961); further: nearly all actives have a fitted effect of over 70% in size
Outline: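 LYMP1-003 human lymphoblastoid cells (2500/well) exposed to compound 16 h at 37 C in complete medium; dead-cell protease read with bis-AAF-R110 fluorescence (Ex/Em 485/520) after 60 min at room temperature. Normalized to DMSO and 15 uM tetraoctylammonium bromide; AC50 from Hill fit.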

[7] = MultiTox-Fluor Cytotoxicity Assay - LYMP1-003 - Live Cells (AID 962);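 further: cytotoxic hits lower the live-cell protease signal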
Outline: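 Acute cytotoxicity is scored as a drop in live-cell protease activity in human lymphoblastoid LYMP1-003 cells after 16 hr compound exposure at 37 C. AC50 values come from Hill-equation modelling of concentration-response data.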

[8] = Cell Viability - LYMP1-003 - Assay at 24 hr (AID 963)
Outline: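 Cytotoxicity is scored as a concentration-dependent fall in ATP-linked luciferase signal in human lymphoblastoid LYMP1-003 cells treated 24 hr at 37 C in complete culture medium.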

[9] = Cell Viability - LYMP1-003 - Assay at 40 hr (AID 964); further: series mostly up to about 92 µM; nearly all actives have a fitted effect of over 60% in size
Outline: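 Luminescent ATP signal (CellTiter-Glo) served as the viability read-out after 40 hr compound treatment of human lymphoblastoid LYMP1-003 cells at 37 C. Decreases in ATP were fitted with the Hill equation to give AC50.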

[10] = Cell Viability - LYMP2-003 (AID 965);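 further: cells exposed to compounds for 24 h before reading; nearly all actives have a fitted effect of over 50% in size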
Outline: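 Human lymphoblastoid cells (2500/well) were pre-incubated 5 hr at 37 C, then exposed to compounds over a concentration range for 24 hr at 37 C. Intracellular ATP was read by CellTiter-Glo luminescence; AC50 came from Hill-equation fits.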

[11] = Cell Viability - LYMP2-005 (AID 967); further: series mostly up to about 92 µM
Outline: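 CellTiter-Glo luminescence (cellular ATP) read-out; LYMP2-005 lymphoblastoid cells, 2500/well, 5 h pre-incubation, then 24 h compound exposure at 37 C in complete medium. Tetraoctylammonium bromide positive control; AC50 by standard Hill fit.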

[12] = Cell Viability - LYMP2-009 (AID 968); further: series mostly up to about 92 µM; nearly all actives have a fitted effect of over 55% in size
[13] = Cell Viability - LYMP2-011 (AID 969); further: nearly all actives have a fitted effect of over 60% in size
Outline: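 In this qHTS cytotoxicity format, compounds are tested across concentrations on human lymphoblastoid cells in complete medium for 24 hours at 37 C. Viability is taken as cellular ATP measured by luciferase luminescence.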

[14] = Cell Viability - LYMP2-013 (AID 970); further: series mostly up to about 92 µM; nearly all actives have a fitted effect of over 55% in size
Outline: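 Cytotoxicity is scored as a concentration-dependent drop in intracellular ATP in human lymphoblastoid cells after 24 hr compound exposure at 37 C. ATP is quantified by luciferase luminescence, and AC50 values come from Hill-equation modeling.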

[15] = Cell Viability - LYMP2-015 (AID 971); further: nearly all actives have a fitted effect of over 55% in size
Outline: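 Cells are seeded at 2500 per well and incubated 5 hr at 37 C. Compounds are added across a concentration series for 24 hr at 37 C. CellTiter-Glo is added, and luminescence is read after 30 min at room temperature.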

[16] = Cell Viability - LYMP2-017 (AID 972); further: series mostly up to about 92 µM; nearly all actives have a fitted effect of over 55% in size
Outline: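 Cytotoxicity is scored as a concentration-dependent drop in cellular ATP in a human lymphoblastoid line after 24 hr treatment at 37 C. Values are AC50s from Hill-equation modelling.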

[17] = Cell Viability - LYMP2-019 (AID 973); further: nearly all actives have a fitted effect of over 55% in size
Outline: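 Cytotoxicity is scored as a concentration-dependent drop in cellular ATP after cells (2500/well) receive compound for 24 hr at 37 C. Tetraoctylammonium bromide serves as positive control.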

[18] = Cell Viability - LYMP2-021 (AID 974)
Outline: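 Loss of cellular ATP, measured with a luciferase-based CellTiter-Glo readout, serves as the toxicity signal in human lymphoblastoid cells treated for 24 hours at 37 C. Potency is reported as AC50 from a standard Hill model.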

[19] = Cell Viability - LYMP2-023 (AID 975)
Outline: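 Steps: seed 2500 human lymphoblastoid cells per well, incubate 5 hr at 37 C, add compound for 24 hr at 37 C, add CellTiter-Glo, hold 30 min at room temperature, read luminescence. AC50 derived by Hill modelling.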

[20] = Cell Viability - LYMP2-025 (AID 976); further: series mostly up to about 92 µM
Outline: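 Acute cytotoxicity is scored as a concentration-dependent fall in intracellular ATP, measured by luciferase luminescence, in human lymphoblastoid LYMP2-025 cells exposed to compound for 24 hours at 37 C. AC50 values come from standard Hill fits.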

[21] = Cell Viability - LYMP2-006 (AID 978); further: series mostly up to about 92 µM; nearly all actives have a fitted effect of over 60% in size
Outline: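 Human lymphoblastoid cells, 2500 per well, were preincubated 5 hr at 37 C, then exposed to compounds for 24 hr at 37 C in complete medium. Viability was read as intracellular ATP by CellTiter-Glo luminescence; AC50 from Hill-equation fits of qHTS concentration-response data.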

[22] = Cell Viability - LYMP2-007 (AID 979);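 further: cells exposed to compound for 24 h before reading; nearly all actives have a fitted effect of over 60% in size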
Outline: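 Cells are seeded at 2500 per well and rested 5 hr. Compounds are then added over a concentration series for 24 hr at 37 C. CellTiter-Glo is added for 30 min at room temperature before luminescence reading.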

[23] = Cell Viability - LYMP2-010 (AID 981); further: nearly all actives have a fitted effect of over 55% in size
Outline: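 Steps: seed 2500 LYMP2-010 cells per well; incubate 5 hr at 37 C; add compound; incubate 24 hr at 37 C; add CellTiter-Glo, wait 30 min at room temperature; read luminescence. Concentration-response fitted to Hill equation for AC50.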

[24] = Cell Viability - LYMP2-012 (AID 982)
[25] = Cell Viability - LYMP2-014 (AID 983); further: series mostly up to about 92 µM; nearly all actives have a fitted effect of over 50% in size
Outline: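 Cells are plated at 2500/well and left 5 hr at 37 C. Compounds are added across a concentration range and incubated 24 hr at 37 C in complete medium. CellTiter-Glo is added, and luminescence is read after 30 min at room temperature.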

Measured: Potency

Cc1ccccc1O
inactive: all assays above
